# Unmarked numbers belong to inactive results. Results filed as inconclusive are left out. Activity calls are given as the source filed them. Unless noted, the call rests on the fitted dose curve; in most records, active means well fitted curve in either direction with a large enough effect (not every such curve was filed as active); inconclusive means small, poorly fitted or top-dose-only effect, or another doubt; inactive means flat fitted curve, though single readings scatter.
# How the values were obtained:
# [1] = molecular target: Lysosomal acid glucosylceramidase (Homo sapiens) (UniProt P04062); assay: Glucocerebrosidase-p2 (AID 348; in the data active means potency below about 10 µM; further: potency means the concentration at half of the fitted maximal effect); conditions: purified GBA, blue fluorogenic substrate, 40 min
# Sequence of Lysosomal acid glucosylceramidase (Homo sapiens) (P04062 whole entry, looked up): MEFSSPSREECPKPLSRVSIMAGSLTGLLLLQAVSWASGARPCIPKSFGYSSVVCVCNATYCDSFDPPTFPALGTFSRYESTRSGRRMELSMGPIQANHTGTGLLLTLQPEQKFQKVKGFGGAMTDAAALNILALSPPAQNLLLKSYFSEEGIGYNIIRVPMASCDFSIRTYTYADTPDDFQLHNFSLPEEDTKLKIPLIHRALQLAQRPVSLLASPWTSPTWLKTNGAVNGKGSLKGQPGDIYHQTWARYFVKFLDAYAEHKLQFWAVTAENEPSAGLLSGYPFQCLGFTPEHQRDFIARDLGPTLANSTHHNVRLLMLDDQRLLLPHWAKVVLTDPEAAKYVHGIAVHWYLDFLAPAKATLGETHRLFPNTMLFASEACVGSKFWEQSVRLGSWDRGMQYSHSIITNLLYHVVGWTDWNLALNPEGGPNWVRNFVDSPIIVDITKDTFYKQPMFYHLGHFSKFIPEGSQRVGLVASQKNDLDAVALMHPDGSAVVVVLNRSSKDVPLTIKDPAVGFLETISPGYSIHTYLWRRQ
# Procedure, shortened: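 Normal human glucocerebrosidase (0.2 nM) with blue fluorogenic substrate (80 uM final) in citrate/phosphate pH 5.9 with 10mM sodium taurocholate, 0.01% tween-20; 40 min RT, NaOH/glycine stop; fluorescence Ex 365/Em 440; AC50 from a titration from 0.6 nM upwards.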
# [2] = AP1 Signaling Pathway (AID 357); conditions: ME-180 AP-1-bla reporter, EGF-induced, beta-lactamase ratio, 5 h; at 7.69 µM (top of the series) unless noted;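 further: ME-180 reporter cells stimulated with EGF at its EC50 level; on the % scale 0 is the no-effect control and ±100 the full control effect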
# Procedure, shortened: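 Modulation of EGF-driven AP-1 transcription was assessed with a beta-lactamase reporter in ME-180 cells. Compound and EC50 EGF were co-incubated 5 hours at 37 °C before 2.5-hour CCF4 loading at room temperature and dual-emission reading.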
# [3] = molecular target: Cytochrome P450 1A2 (Homo sapiens) (UniProt P05177); assay: p450-cyp1a2 (AID 410; calls by dose curve; further: potency means the concentration at half of the fitted maximal effect;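 on activity change, negative = inhibition: -100% = full effect of reference inhibitor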); conditions: recombinant CYP1A2, luciferin-ME demethylation, luminescence; series mostly up to 11.4 µM
# Sequence of Cytochrome P450 1A2 (Homo sapiens) (P05177 whole entry, looked up): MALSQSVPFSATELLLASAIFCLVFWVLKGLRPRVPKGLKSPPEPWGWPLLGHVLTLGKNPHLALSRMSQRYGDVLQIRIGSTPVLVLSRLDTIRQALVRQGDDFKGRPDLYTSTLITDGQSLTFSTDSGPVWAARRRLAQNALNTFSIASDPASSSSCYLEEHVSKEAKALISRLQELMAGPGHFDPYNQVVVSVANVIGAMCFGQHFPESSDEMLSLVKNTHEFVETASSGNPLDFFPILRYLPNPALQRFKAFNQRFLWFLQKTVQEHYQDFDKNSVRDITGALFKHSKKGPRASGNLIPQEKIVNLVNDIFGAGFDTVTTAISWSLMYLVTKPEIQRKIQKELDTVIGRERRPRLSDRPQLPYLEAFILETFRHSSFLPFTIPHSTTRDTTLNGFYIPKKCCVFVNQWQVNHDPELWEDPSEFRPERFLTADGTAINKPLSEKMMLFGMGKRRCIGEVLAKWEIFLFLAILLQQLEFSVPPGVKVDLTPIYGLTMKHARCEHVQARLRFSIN
# Procedure, shortened: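 Luminescent demethylation readout: Luciferin-ME (100uM, equal to Km) turned over by 20nM CYP1A2 for 60 min at room temperature after NADPH regeneration addition, following 10 min compound preincubation. Normalization used 57 uM furafylline as full inhibition.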
# [4] = NFAT Signaling Pathway (AID 444); conditions: Jurkat NFAT-bla M1, carbachol, beta-lactamase ratio, 5 h; at 7.69 µM (top of the series) unless noted;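 further: carbachol stimulus at about its EC50 of 1 µM final; on the % scale 0 is the no-effect control and ±100 the full control effect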
# Procedure, shortened: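 Jurkat cells with NFAT-driven β-lactamase reporter and co-expressed M1 receptor, stimulated with carbachol (final 1 uM, ~EC50), compound titration, 5 h at 37 °C. CCF4 loaded 1 h at RT; 460/530 nm ratio gave %activity and AC50.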
# [5] = Stat Signaling Pathway (AID 446); conditions: ME-180 (cervical carcinoma) SIE beta-lactamase reporter, IL-6 stimulated, 5 h; at 7.69 µM (top of the series) unless noted;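 further: ME-180 cervical cancer cells given 40 pM IL-6 alongside compound; SIE-controlled beta-lactamase reporter measured as 460/530 nm FRET emission ratio; on the % scale 0 is the no-effect control and ±100 the full control effect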
# Procedure, shortened: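 FRET read-out (405 nm excitation, 460/530 nm emission) of a beta-lactamase reporter under a STAT-inducible element in ME-180 cervical carcinoma cells. Cells with compound receive 40 pM IL-6 for 5 h. Values are normalised to AC90 stimulation and AC90 JAK-inhibitor controls.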
# [6] = molecular target: Glucocorticoid receptor (Homo sapiens) (UniProt P04150); assay: GR-GFP Redistribution (AID 450;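 active means compounds whose dose series gives a full or clear partial fitted curve of increased nuclear translocation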; further: potency means the concentration at half of the fitted maximal effect); conditions: U2OS GR-GFP nuclear translocation, laser cytometry, 2 h
# Sequence of Glucocorticoid receptor (Homo sapiens) (P04150 whole entry, looked up, the tested form may be a part): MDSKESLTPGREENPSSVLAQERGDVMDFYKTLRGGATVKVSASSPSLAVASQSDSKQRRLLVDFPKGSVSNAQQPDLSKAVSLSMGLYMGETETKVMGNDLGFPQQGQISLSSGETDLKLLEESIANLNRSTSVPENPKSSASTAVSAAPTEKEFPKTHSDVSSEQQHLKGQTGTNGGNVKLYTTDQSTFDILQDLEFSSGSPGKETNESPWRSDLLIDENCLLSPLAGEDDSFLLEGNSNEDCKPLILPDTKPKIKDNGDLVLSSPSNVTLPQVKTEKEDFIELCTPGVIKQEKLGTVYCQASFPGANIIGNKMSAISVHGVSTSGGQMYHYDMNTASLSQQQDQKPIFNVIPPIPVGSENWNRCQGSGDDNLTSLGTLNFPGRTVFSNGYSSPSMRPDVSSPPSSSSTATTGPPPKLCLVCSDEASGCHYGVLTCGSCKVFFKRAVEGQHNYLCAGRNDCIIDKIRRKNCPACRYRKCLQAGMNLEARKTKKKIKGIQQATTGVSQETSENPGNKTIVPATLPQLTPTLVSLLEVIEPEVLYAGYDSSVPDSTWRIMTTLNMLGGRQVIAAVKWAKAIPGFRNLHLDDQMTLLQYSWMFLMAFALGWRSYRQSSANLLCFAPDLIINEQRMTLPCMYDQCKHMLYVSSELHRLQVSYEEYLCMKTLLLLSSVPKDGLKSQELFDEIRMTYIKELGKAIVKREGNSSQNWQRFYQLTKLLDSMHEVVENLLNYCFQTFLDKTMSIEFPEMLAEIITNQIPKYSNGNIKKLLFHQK
# [7] = molecular target: Glucocorticoid receptor (Homo sapiens) (UniProt P04150); assay: GR-EFC Redistribution (AID 451; calls by dose curve; further: potency means the concentration at half of the fitted maximal effect); conditions: CHO-K1 GR-EFC translocation, beta-gal luminescence, 2 h
# Procedure, shortened: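 CHO-K1 cells expressing nuclear EA and GR-ED fragments of b-gal; compounds titrated up to 46 uM final, 2 h at 37 C. GR nuclear translocation read as complemented b-gal luminescence after 1 h RT detection.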
# [8] = molecular target: Mitogen-activated protein kinase 10 (Mus musculus) (UniProt Q61831); assay: JNK3 AlphaScreen Assay (AID 530); conditions: JNK3 lysate, c-Jun phosphorylation; series mostly up to 11.4 µM;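 further: kinase came from lysate of stimulated human HepG2 cells; signal reports phosphorylation of biotinylated GST-cJun 1-79 at Ser73 with 10 µM ATP; on the % scale 0 is the no-effect control and ±100 the full control effect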
# Procedure, shortened: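 Activity was read by AlphaScreen after JNK3-containing HepG2 lysate (cytokine pre-activated) phosphorylated biotinylated GST-cJun with 10 uM ATP at room temperature. Phospho-Ser73 cJun antibody with Protein-A acceptor beads provided detection.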
# [9] = molecular target: 3',5'-cyclic-AMP phosphodiesterase 4B (Homo sapiens) (UniProt Q07343); assay: qHTS Assay for Inhibitors of PDE-IV (AID 607; active means well fitted activation curve with a large enough effect in the main read-out, with a control signal flat, not every such curve was filed as active; further: % of control where 0% means no effect); conditions: HEK293 ACTOne CNG channel cells, membrane potential fluorescence; series mostly up to 22.9 µM
# Sequence of 3',5'-cyclic-AMP phosphodiesterase 4B (Homo sapiens) (Q07343 whole entry, looked up): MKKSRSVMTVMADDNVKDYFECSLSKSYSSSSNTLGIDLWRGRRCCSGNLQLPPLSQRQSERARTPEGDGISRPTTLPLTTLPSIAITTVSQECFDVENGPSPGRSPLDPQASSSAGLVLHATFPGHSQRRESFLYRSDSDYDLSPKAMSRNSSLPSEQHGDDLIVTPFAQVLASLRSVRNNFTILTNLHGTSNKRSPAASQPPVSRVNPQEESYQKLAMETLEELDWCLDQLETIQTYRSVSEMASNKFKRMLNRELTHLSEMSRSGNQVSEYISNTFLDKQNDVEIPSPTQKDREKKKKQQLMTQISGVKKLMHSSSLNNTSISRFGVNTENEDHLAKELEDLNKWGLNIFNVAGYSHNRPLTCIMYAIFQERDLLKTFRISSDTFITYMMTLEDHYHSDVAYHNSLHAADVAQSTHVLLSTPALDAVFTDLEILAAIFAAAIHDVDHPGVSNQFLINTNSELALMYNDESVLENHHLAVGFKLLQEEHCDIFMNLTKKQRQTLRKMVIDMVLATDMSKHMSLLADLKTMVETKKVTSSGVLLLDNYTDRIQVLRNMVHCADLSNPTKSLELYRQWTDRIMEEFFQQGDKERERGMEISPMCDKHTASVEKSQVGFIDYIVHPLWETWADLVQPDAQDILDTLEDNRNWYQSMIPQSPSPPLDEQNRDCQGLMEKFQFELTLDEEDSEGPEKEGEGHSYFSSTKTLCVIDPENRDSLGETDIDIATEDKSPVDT
# Procedure, shortened: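 Cell-based read-out of cAMP via a modified cyclic nucleotide-gated channel and membrane potential dye (535/590 nm) in HEK293 cells expressing PDE4 endogenously. Compounds tested up to 22.9 uM final; 100 uM RO 20-1724 reference.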
Structure (SMILES),Potency [1] [µM],"activity change, negative = inhibition [2] [%]",Potency [3],"activity change, negative = inhibition [4] [%]","activity, negative = inhibition [5] [%]",Potency [6],Potency [7] [µM],Potency [8],Potency [9],"activity change, negative = inhibition [3]"
OCCSCc1ccccc1,> 11.4,2.72,inactive,3.48,4.23,> 46 µM,> 9.22,inactive,inactive,–
CC(=O)N[C@H](Cc1ccc(O)cc1)C(=O)O,> 11.4,-0.588,inactive,-3.29,-0.609,> 46 µM,> 9.22,inactive,inactive,–
Cc1cc(N2CCN(C)CC2)n2nc(-c3ccc(Cl)cc3)nc2n1,> 11.4,-1.96,inactive,13.2,4.28,> 46 µM,> 9.22,inactive,inactive,–
CC1=C(CC[C@H](C)CO)O[C@@H]2C[C@@H]3[C@H]4CC[C@H]5C[C@@H](O)CC[C@]5(C)[C@@H]4CC(=O)[C@@]3(C)[C@@H]12,> 11.4,12.3,–,-4.84,-18.7,> 46 µM,> 9.22,inactive,inactive,-21.1% [at 2.29 µM]
c1c[nH]c(CN2CCN(Cc3ncc[nH]3)CC2)n1,> 11.4,4.41,inactive,-12.2,-5.33,> 46 µM,> 9.22,inactive,inactive,–
Cc1cc(C2(c3cc(C)c(O)c(C(=O)O)c3)OS(=O)(=O)c3ccccc32)cc(C(=O)O)c1O,> 11.4,-7.31,inactive,-1.56,2.58,> 46 µM,> 9.22,inactive,inactive,–
CN(C)S(=O)(=O)c1nc(Cl)c2[nH]cnc2n1,> 11.4,1.09,inactive,17.4,-1.44,> 46 µM,> 9.22,inactive,inactive,–
O=S(O)O.O=S(O)O.[Co].[NH2-].[NH2-].[NH2-].[NH2-],> 11.4,-7.83,inactive,15.9,26,> 46 µM,> 9.22,inactive,inactive,–
Cc1ccc(S(=O)(=O)O[C@@H]2[C@H]([C@@H]3COC(C)(C)O3)O[C@H]3OC(C)(C)O[C@@H]32)cc1,> 11.4,1.73,inactive,3.01,7.9,> 46 µM,> 9.22,inactive,inactive,–
O=C(O)[C@@H](O)c1ccc(F)cc1,> 11.4,26.9,inactive,11,8.22,> 46 µM,> 9.22,inactive,inactive,–
O=C(O)c1nnsc1COCc1ccccc1,> 11.4,6.35,inactive,6.97,12.4,> 46 µM,> 9.22,inactive,inactive,–
C[N+]1([C@H](CO)Cc2c[nH]c3ccccc23)Cc2ccccc2C1,> 11.4,-7.62,inactive,-15.6,13.4,> 46 µM,> 9.22,inactive,inactive,–
O=[N+]([O-])c1ccc(NN=C2c3ccccc3Cc3ccccc32)c([N+](=O)[O-])c1,> 11.4,26.1,0.794 µM (active),-1.66,19.7,> 46 µM,> 9.22,inactive,inactive,–
O=C(O)CCC(=O)c1ccc(Cl)cc1,> 11.4,11.6,inactive,-7.55,17.9,> 46 µM,> 9.22,inactive,inactive,–
C[C@@H](CSC(=N)N)C(N)=O,> 11.4,-3.05,–,13.8,9.57,> 46 µM,> 9.22,inactive,inactive,-6.6% [at 2.29 µM]
CC(C)(C)c1cc2c(O)c(c1)Cc1cc(C(C)(C)C)cc(c1O)Cc1cc(C(C)(C)C)cc(c1O)Cc1cc(C(C)(C)C)cc(c1O)Cc1cc(C(C)(C)C)cc(c1O)Cc1cc(C(C)(C)C)cc(c1O)Cc1cc(C(C)(C)C)cc(c1O)Cc1cc(C(C)(C)C)cc(c1O)C2,> 11.4,6.61,inactive,-14.8,-5.63,> 46 µM,> 9.22,inactive,inactive,–

Structure (SMILES),Potency [1] [µM],"activity change, negative = inhibition [2] [%]",Potency [3],"activity change, negative = inhibition [4] [%]","activity, negative = inhibition [5] [%]",Potency [6],Potency [7] [µM],Potency [8],Potency [9],"activity change, negative = inhibition [3]"
O=C(O)[C@@H]1[C@@H]2C[C@@H]3[C@@H](OC(=O)[C@@H]31)[C@H]2Br,> 11.4,4.57,inactive,-26.7,5.86,> 46 µM,> 9.22,inactive,inactive,–
C[C@@]12CC[C@@H]3[C@H](CCC4=CC(=O)CC[C@]43C)[C@@H]1CC[C@@H]2C(=O)COS(=O)(=O)c1ccc(Br)cc1,> 11.4,-0.601,inactive,19,-0.203,0.793 µM (active),> 9.22,inactive,inactive,–
N[C@@H](CSCc1ccc(I)cc1)C(=O)O,> 11.4,-1.51,–,0.82,10.1,> 46 µM,> 9.22,inactive,inactive,-12% [at 2.29 µM]
O=C(O)CNC(=O)c1ccccc1O,> 11.4,6.2,5.01 µM (active),10.4,6.14,> 46 µM,> 9.22,inactive,inactive,–
O=C(N/N=C\c1cccc(O)c1)c1ccncc1,> 11.4,-2.52,inactive,-7.01,4.22,> 46 µM,> 9.22,inactive,inactive,–
CSc1nc(C)cc(Nc2ccc(O)c(CN3CCOCC3)c2)n1,> 11.4,-11.8,3.98 µM (active),12.3,-6.58,> 46 µM,> 9.22,inactive,inactive,–
O=[N+]([O-])c1ccc2c(c1)Cc1cc(N=Cc3ccc4c(c3)OCO4)ccc1-2,> 11.4,-3.82,0.794 µM (active),-8.54,-4.51,> 46 µM,> 9.22,inactive,inactive,–
NC([N-]/N=C/c1ccccn1)=[S]=[Fe].O=S(=O)(O)O,> 11.4,8.56,–,-1.69,-13.8,> 46 µM,> 9.22,inactive,inactive,15.8% [at 2.29 µM]
Cc1[nH]c2ccccc2c1-c1cc(-c2cc(-c3c(C)[nH]c4ccccc34)nc(N)n2)nc(N)n1,> 11.4,-6.63,0.398 µM (active),1.59,-4.41,> 46 µM,> 9.22,inactive,inactive,–
CC(=O)C=NCC(=O)O,> 11.4,-0.671,inactive,3.49,-0.18,> 46 µM,> 9.22,inactive,inactive,–
C/C(=N/O)[C@@H]1C[C@H](CC(=O)O)C1(C)C,> 11.4,10.6,inactive,9.94,18.2,> 46 µM,> 9.22,inactive,inactive,–
COc1ccc(/C=N\NC(=O)O)cc1,> 11.4,7.79,0.501 µM (active),19.9,7.25,> 46 µM,> 9.22,inactive,inactive,–
O=C(O)c1cc(-c2ccc(-c3ccc(-c4cc(C(=O)O)c5cc(Cl)ccc5n4)cc3)cc2)nc2ccc(Cl)cc12,> 11.4,-6.84,–,-22,-13.1,> 46 µM,> 9.22,inactive,inactive,-18.2% [at 2.29 µM]
O=C1Nc2ccccc2C1=Nc1cccc2ncccc12,> 11.4,5.64,3.98 µM (active),-3.54,2.41,> 46 µM,> 9.22,inactive,inactive,–
O=C(O)C[C@H](Cc1ccccc1Cl)C(=O)O,> 11.4,-0.0824,inactive,-7.65,13.9,> 46 µM,> 9.22,inactive,inactive,–
